Here are results for 36 molecules from publication PMC5540273 (PLoS ONE, 2017).

Each structure is given as a SMILES string.
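Further: KINOMEscan kinase panel screen.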

This test concerns CSF1R. The note with it: concentration: 1 μM, replicates: in singlicate; n = 1.
With `COc1ccc(Nc2nccc(N3CCC(NC(=O)c4cc5ccccc5s4)C3)n2)cc1` (stereo not drawn) [GSK1379738], the “%Inh” value came to 19%. In the case of `Cc1ccc(-c2nc(Nc3ccncc3)c3ccccc3n2)s1` [GSK189015], the “%Inh” value is 4%.

With `Cn1cncc1C(=O)NC1CCN(c2ccnc(Nc3ccc(F)cc3)n2)C1` (stereo not drawn) [GSK1379717], the “%Inh” value is 6%. For the molecule `COc1ccc(Nc2nccc(N3CCC(NC(=O)C(C)c4ccc(Cl)cc4)C3)n2)cc1` (stereo not drawn) [GSK1379735], the “%Inh” value came out at 27%. For the molecule `COc1nccc(-c2c(-c3ccc(F)cc3)ncn2CCCN2CCOCC2)n1` [SB-282852], the “%Inh” value was found to be 0%.

In the case of `Cc1ccccc1Cn1ccn2c(=O)cc(N3CCOCC3)nc12` [GSK2269905], the “%Inh” value was 26%. As to `CS(=O)(=O)CCNCc1nc(-c2ccc3ncnc(Nc4ccc5c(cnn5Cc5ccccc5)c4)c3c2)cs1.Cl.Cl` [GW569716], the “%Inh” value turned out to be 0%. Under `O=C1NC(=O)C(c2ccc(Cl)cc2)=C1Nc1ccc(O)cc1` [SB-340867] stands 0%; under `Cc1cccc2c(-c3ccncn3)c(-c3ccc(F)cc3)nn12` [GW515532], 0%; under `Cn1cncc1-c1cc2c(Nc3ccc(OCc4ccccc4)cc3)ncnc2cn1` [GW281179], 0%. Then `CCn1c(-c2ccccc2)nc2cnccc21` [SB-733416], with 13%; and `Nc1ncnc2occ(-c3ccc4c(c3)CCN4C(=O)Cc3cc(F)ccc3F)c12` [GSK2645446], with 17%; and `c1ccc(-c2ccnc3[nH]ccc23)cc1` [SB-693578], with 8%.

For `O=C(Nc1n[nH]c2cc(-c3ccsc3)ccc12)C1CC1` [SB-732932], the “%Inh” value amounted to 16%. Turning to `COc1ccc(Nc2nccc(NCCNC(=O)Nc3cc(C)ccc3C)n2)cc1` [GSK1379899], the “%Inh” value amounted to 0%.

For `Cc1ccc(NC(=O)Nc2ccccc2F)cc1-c1ccc(C(=O)Nc2ccncc2)cc1` [GSK1398477], the “%Inh” value amounted to 85%. On to `Cl.Cl.Cl.N#Cc1ccc(CCNc2nccc(-c3cccc(CN4CCNCC4)c3)n2)cc1` [GSK2137462], for which the “%Inh” value is recorded as 8%. Then `O=C1NC(=O)C(c2ccc(Cl)cc2)=C1Nc1cccc(Cl)c1` [SB-317651], with 13%; and `Cc1ccccc1-c1cc(-c2c[nH]nc2-c2ccccn2)ccn1` [GW680061], with 3%; and `Fc1ccc(-c2nc3n(c2-c2ccncc2)CCS3)cc1` [GI98581], with 0%. For `CC(C)c1ccc(O)cc1Nc1ccnc2ccc(C(F)(F)F)cc12` [GW482059], the “%Inh” value turned out to be 0%. Then `CC(=O)c1cccc(NC(=O)NC2CCN(c3ccnc(Nc4ccc(F)cc4)n3)C2)c1` (stereo not drawn) [GSK1379710], with 18%; and `Cc1nccc(-c2c(-c3ccc(F)cc3)ncn2CCCN2CCOCC2)n1.Cl` [SB-282975], with 0%.

With `O=C(Nc1n[nH]c2nc(-c3ccco3)c(Br)cc12)C1CCN(Cc2ccccc2)C1.O=C(O)[C@H](O)[C@@H](O)C(=O)O` (stereo not drawn) [SB-742034], the “%Inh” value is 10%. Then `O=c1cc(N2CCOCC2)nc2n(Cc3cccc(Cl)c3Cl)c3ccccc3n12` [GSK2299009], with 28%; and `Cn1cnc2c(N)ncnc21` [SKF-97623], with 0%; and `CNCc1ccc2nc(NC(=O)c3ccc(C(C)(C)C)cc3)cn2c1`, with 42%. As for `COc1ccc(CSc2nnc(-c3ccc4nccn4c3)o2)cc1C(F)(F)F`, the “%Inh” value turned out to be 17%. `O=C(Nc1n[nH]c2nc(-c3cccs3)c(Br)cc12)C1CCCC1` [SB-743341]: the “%Inh” value is given as 18%.

Turning to `Nc1nccc(-c2c(-c3ccc(F)cc3)ncn2C2CCN(Cc3ccccc3)CC2)n1` [SB-219980], the “%Inh” value is listed as 0%. Then `Cc1ccc(NC(=O)Nc2ccc(Cl)c(C(F)(F)F)c2)cc1-c1ccc(C(=O)Nc2ccncc2)cc1` [GSK1398470], with 30%; and `COc1ccc(CSc2nnc(-c3ccc4c(c3)CCO4)o2)cc1`, with 0%.

As to `NS(=O)(=O)c1cccc(N/C=C2\C(=O)Nc3ccc(S(=O)(=O)Cc4c(Cl)cccc4Cl)cc32)c1` [GSK398099], the “%Inh” value was 3%.

Regarding `CNc1nc(-c2ccc3c(N)n[nH]c3c2)cc(N2C[C@@H](C(=O)NC3CCCCC3)OC[C@H]2C)n1` [GSK2375584], the “%Inh” value is listed as 2%. Then `CS(=O)(=O)Cc1ccc(Nc2nccc(-c3c(-c4cccc(NC(=O)C5CCCCC5)c4)nn4ncccc34)n2)cc1` [GSK350559], with 79%; and `COC(=O)c1cccc(NC(=O)NC2CCN(c3ccnc(Nc4ccc(OC)cc4)n3)C2)c1` (stereo not drawn) [GSK1379746], with 0%.
